# High-throughput results from PubChem.
# ALDH1A1 inh: qHTS Assay for Inhibitors of Aldehyde Dehydrogenase 1 (ALDH1A1) | AID 1030, 2008 | Purified ALDH1A1, NADH fluorescence, propionaldehyde substrate | Aldehyde dehydrogenase 1A1 (Homo sapiens), P00352 | Potency, µM (highest dose often 75.3 µM), for the others: at the highest dose activity, negative = inhibition, hits mostly inhibitors | 220,000 tested, 7.3% active; active = well fitted inhibition curve with a large enough effect, not every such curve was filed as active; inconclusive = small, poorly fitted or top-dose-only effect, or another doubt; inactive = no such curve, though single readings can be large or run the other way;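 note: potency is the fitted concentration of half-maximal effect; plate controls were no enzyme wells and a reference inhibitor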
# LMNA splice mod: qHTS Assay for Modulators of Lamin A Splicing; 200,000 tested, 0.01% active; AID 1487, 2009; Potency, µM (series often up to 46.1 µM), for the others: at the highest dose ratio change, negative = inhibition, hits mostly inhibitors; HeLa LMNA splicing GFP/RFP minigene ratio, 48 h; active = well fitted inhibition curve with a large enough effect in the signal ratio, with a control signal flat, not every such curve was filed as active; inconclusive = small, poorly fitted or top-dose-only effect, or effect the other way, or a change in a side signal; the % refers to the signal ratio; note: potency is the fitted concentration of half-maximal effect; % is set by controls: 0 for no effect and ±100 for the full control effect
#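 Read-out is the ratio of GFP to DsRed2 object intensity, acquired by 488 nm laser-scanning cytometry on HeLa lamin A-EGFP minigene reporter cells. Compound incubation 48 hrs at 37 °C in Opti-MEM with 2% FBS; DMSO 0.5% final.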
# Sfp PPTase inh: qHTS Assay for Inhibitors of Bacillus subtilis Sfp phosphopantetheinyl transferase (PPTase); Biochemical Sfp PPTase activity, qHTS; Potency, µM, inactives show largest response in the series, negative = inhibition, usual class: inhibitors; 310,000 tested, 3.5% active; AID 1490, 2009;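 note: the enzyme is Sfp with the accession as filed and its product quenches rhodamine fluorescence; potency is the fitted concentration of half-maximal effect; 0% = enzyme reaction without inhibitor and -100% = no enzyme wells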
#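 Fluorescence-quenching assay: 15 nM Sfp-PPTase preincubated 15 min at room temperature with compound, then 5 uM rhodamine-CoA and 12.5 uM BHQ-2-labelled YbbR peptide added. Fluorescence (ex 525/em 598 nm) read at start and after 30 min; difference gives rate.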
# miR-21 act: qHTS Assay for Modulators of miRNAs and/orActivators of miR-21; Potency, µM (titrated, usually from 38.3 µM), for the others: at the top dose activity change, positive = activation, most hits filed as activators; 340,000 tested, under 10 active; HeLa miR-21 FLuc reporter, luciferase, 48 h;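 note: % of control where 0% means no effect; miR-21 action dims this reporter so a rising signal means less miR-21 action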
#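 Using DMEM plus 10% FBS, HeLa miR-21-FLuc cells are incubated with test compounds (final up to about 40uM) for 48 hours; firefly luciferase signal is then imaged following reagent-mediated lysis.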
# G9a inh: qHTS Assay for Inhibitors of Histone Lysine Methyltransferase G9a; Histone-lysine N-methyltransferase EHMT2 (Homo sapiens), Q96KQ7; Potency, µM (series often up to 102 µM), without a hit: at the top dose activity, negative = inhibition, most hits filed as inhibitors; AID 504332, 2011; G9a H3K9 monomethylation, AlphaScreen, 2 h; 350,000 tested, 8.8% active; note: potency is the fitted concentration of half-maximal effect; % is set by controls: 0 for no effect and ±100 for the full control effect; nearly all actives have a fitted effect of over 75% in size
# Target sequence (Q96KQ7 913-1193 limits assumed): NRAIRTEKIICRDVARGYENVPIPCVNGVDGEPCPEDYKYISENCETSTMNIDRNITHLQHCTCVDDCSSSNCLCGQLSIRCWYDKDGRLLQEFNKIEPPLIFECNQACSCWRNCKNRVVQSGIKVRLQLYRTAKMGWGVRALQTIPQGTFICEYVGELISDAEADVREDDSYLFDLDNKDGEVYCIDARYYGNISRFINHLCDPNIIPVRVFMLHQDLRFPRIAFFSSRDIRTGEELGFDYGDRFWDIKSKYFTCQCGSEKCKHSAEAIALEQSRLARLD
#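 AlphaScreen detection with an anti-monomethyl H3K9 antibody quantified product after a 2 h room-temperature reaction containing 500 nM biotinylated H3K9 peptide, 20 µM SAM and 20 nM enzyme, which had been preincubated 15 min with compound.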
# JMJD2E inh: qHTS Assay for Inhibitors of Human Jumonji Domain Containing 2E (JMJD2E); Lysine-specific demethylase 4E (Homo sapiens), B2RXH2; JMJD2E catalytic domain, FDH-coupled NADH fluorescence (FDH is formaldehyde dehydrogenase); Potency, µM (titrated, usually from 57.1 µM), inactives show at the highest dose activity change, negative = inhibition, usual class: inhibitors; 230,000 tested, 1.6% active; AID 2147, 2009; active = well fitted inhibition curve with a large enough effect, not every such curve was filed as active; inconclusive = small, poorly fitted or top-dose-only effect, or another doubt; inactive = no such curve, though single readings can be large or run the other way;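 note: potency is the fitted concentration of half-maximal effect; 0% = wells with enzyme and -100% = buffer wells without enzyme; nearly all actives have a fitted effect of over 50% in size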
# Target sequence (B2RXH2 1-337 limits assumed): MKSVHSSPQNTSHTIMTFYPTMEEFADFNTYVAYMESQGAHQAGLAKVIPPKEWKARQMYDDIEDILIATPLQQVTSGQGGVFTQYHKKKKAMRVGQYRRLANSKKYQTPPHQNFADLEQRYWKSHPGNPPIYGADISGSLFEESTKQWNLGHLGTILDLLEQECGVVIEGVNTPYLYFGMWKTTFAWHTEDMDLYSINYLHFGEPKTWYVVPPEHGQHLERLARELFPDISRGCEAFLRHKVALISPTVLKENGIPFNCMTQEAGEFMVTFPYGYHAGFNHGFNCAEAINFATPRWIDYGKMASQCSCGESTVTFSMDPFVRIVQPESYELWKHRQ
# * = called active by the depositor; ? = inconclusive; / = not tested or not shown; [ ] = dose if it differs, or a comment. Shown are actives, neighbours in structure and some others; about 13% of the full set was active somewhere. Unless noted, calls come from the whole dose curve; as a rule, active = well fitted curve in the direction sought with a large enough effect; inconclusive = small, poorly fitted or top-dose-only effect, or another doubt; inactive = no such curve, though single readings can be large; an effect the other way counts as inactive or inconclusive.
SMILES,ALDH1A1 inh,LMNA splice mod,Sfp PPTase inh,miR-21 act,G9a inh,JMJD2E inh
Cc1[nH]c2ccccc2c1C(c1ccccn1)c1c(C)[nH]c2ccccc12,?,6%,40µM*,-5%,28µM*,?
CCOc1ccc(S(=O)(=O)N2CCN(C(=O)c3cc(-c4ccccc4)nn3-c3ccccc3)CC2)cc1,/,/,/,/,40µM*,/
CC(C)(C)c1ccc(C(=O)N2CCC(c3nc4ccccc4o3)CC2)cc1,/,?,/,-6%,-35%[59 µM],/
O=c1c(C(c2ccc(O)cc2)c2c(O)nc3n(c2=O)CCCS3)c(O)nc2n1CCCS2,?,0%,25µM*,-2%,?,4%
Oc1c(Br)cc(/C=N/Nc2ccc(Cl)nn2)cc1Br,/,/,?,-8%,40µM*,/
N#C/C(=C\c1ccc(O)cc1)C(=O)N1CCCC1,?,/,14%,-7%,-28%,-8%
O=C(NCc1ccco1)c1ccc(COc2ccccc2[N+](=O)[O-])o1,/,/,14%,-7%,?,/
CC1(C)CC(=O)C(N=Nc2ccc(Br)cc2)=C(O)C1,/,/,24%,-2%,-27%,1%
O=C(NCc1ccc(F)cc1)c1ccc2c(c1)N(Cc1ccc(F)cc1Cl)C(=O)CS2,/,/,/,1%,?,/
Cc1cc(-c2n[nH]c(=S)n2Cc2ccccc2)cs1,?,-3%,-3%,?,1.3µM*,?
Nc1nc(Nc2ccc(Cl)cc2)nc(NCCO)c1[N+](=O)[O-],/,/,10%,-15%,50µM*,10%
O=C1CC(c2cccc(F)c2)c2c(c3ccccc3[nH]c2=O)O1 (stereo not drawn),?,-10%[9.22 µM],6.3µM*,-2%,?,?
C(=N\Nc1nc(-c2ccccc2)cs1)/c1cccs1,-17%,?,8.9µM*,-43%,14µM*,-30%
CSC1=NS(=O)(=O)c2c(C)nn(C)c2S1,/,/,6.3µM*,-2%,1.1µM*,3.5µM*
COC(=O)c1cc(S(=O)(=O)N(C)C2CCCCC2)c[nH]1,/,/,11%,-1%,?,/
CCN1CCN(C(=O)c2cc(S(=O)(=O)Nc3ccc(S(C)(=O)=O)cc3)ccc2Cl)CC1,?,-12%[46 µM],15%,4%,50µM*,-4%
COc1ccccc1C1NC(=O)NC(C)=C1C(=O)OC1CCC(C)CC1 (stereo not drawn),/,/,5%,-3%,/,/
CCOc1ccccc1NC(=O)Cn1c(=O)ccc2cc(S(=O)(=O)N3CCC(C)CC3)ccc21,/,?,/,5%,8%[59 µM],/
CCOc1cccc(C(=O)Nc2ccc3c(c2)OCCO3)c1,/,/,1%,-13%,/,/
CC(C)NC1=C(Cl)C(=O)c2ccccc2C1=O,?,?,0%,2%,20µM*,?
CC(=O)N/C(=C\c1ccc2c(c1)OCO2)C(=O)NC(C(=O)O)c1ccccc1 (stereo not drawn),/,/,15%,-1%,89µM*,-22%
CCc1ccccc1N1CSC2=C(C#N)C(c3ccccc3F)CC(=O)N2C1 (stereo not drawn),2.8µM*,7%,1.1µM*,0%,0.79µM*,32µM*
CCOc1ccc(-n2c(=O)c3c(C)c(C(=O)N(C)C)sc3n(CC(=O)Nc3c(C)cc(C)cc3C)c2=O)cc1,/,15%[46 µM],/,7%,8%[59 µM],/
Cc1cc(C)c(-c2csc(NC(=O)C3=NN(c4ccccc4)C(=O)CC3)n2)c(C)c1,?,?,-7%,17%,28µM*,?
O=C1CC(Cc2ccccc2)C(=O)N1CCCn1ccnc1 (stereo not drawn),16µM*,-1%,?,0%,?,?
SMILES,ALDH1A1 inh,LMNA splice mod,Sfp PPTase inh,miR-21 act,G9a inh,JMJD2E inh
O=C(O)c1ccc(Cl)c2c1C1C=CCC1C(c1ccccn1)N2 (stereo not drawn),?,2%,3.5µM*,2%,2µM*,25µM*
O=[N+]([O-])c1cc([N+](=O)[O-])c(Oc2cncc(Cl)c2)cc1NC1CCCCCCC1,/,/,8%,-1%,?,/
COC(=O)[C@@]1(Cc2ccc(OC)cc2)[C@H]2c3cc(C(=O)N(C)C)n(CCSCCO)c3C[C@H]2CN1C(=O)c1ccccc1,-14%,?,5%,-6%,56µM*,-8%
Cc1ccc(S(=O)(=O)NCCC(=O)Oc2ccc3ccc(=O)oc3c2)cc1,/,/,6%,-13%,11%[59 µM],?
CC1=Nc2ccccc2NC(=O)C1Sc1nnc(C)s1 (stereo not drawn),-8%,3%,3%,-3%,-45%[59 µM],-2%
Cc1sc(-n2c(C)cc(/C=C3\SC(=S)NC3=O)c2C)c(C#N)c1C,12%,-1%,-10%,-20%,?,3%
COc1ccc(C(=O)Nc2ccc(N3CCCC3)cc2)cc1OC,/,/,-8%,-65%,2.5µM*,/
COCCN(C(=O)CSc1nnc(-c2ccc(C)c(C)c2)o1)c1c(N)n(CC(C)C)c(=O)[nH]c1=O,/,/,/,/,79µM*,/
CCCN(CC(=O)Nc1ccccc1OC)Cc1c(O)ccc2ccccc12,/,/,-10%,4%,3.5µM*,/
CCOCCCn1c(=N)c(C(=O)NCC2CCCO2)cc2c(=O)n3cc(C)ccc3nc21 (stereo not drawn),/,/,/,-6%,-2%[59 µM],/
CC(C)=CCC/C(C)=C/CO/N=C1/C[C@@H](O)[C@@H](O)[C@@H]2[C@@H]3C(=O)N(Cc4ccccc4)C(=O)[C@H]3CC[C@@H]12,5%[13.5 µM],/,10%,/,/,/
OCCNc1nc(Nc2cccc(O)c2)nc2ccccc12,/,/,-17%,7%,71µM*,-1%
Cc1ccc(Sc2ccc(CN3CCCCC3)cc2[N+](=O)[O-])cc1,-1%,/,-3%,6%,18µM*,-1%
CC(=O)N(OCc1ccccc1)[C@@H]1c2cc(C#N)ccc2OC(C)(C)[C@H]1O,2%,/,17%,/,/,7%
O=c1oc2ccccc2c(O)c1/C=N/c1nc(-c2ccc(O)c(O)c2)cs1,3.5µM*,/,/,/,/,/
CCOC(=O)N1CCN(Cc2nc3ccc([N+](=O)[O-])cc3c(=O)n2-c2ccc(OC)cc2OC)CC1,/,/,-8%,3%,?,/
Cc1ccc(NC(=O)COC(=O)CN2C(=O)c3ccccc3C2=O)cc1S(=O)(=O)N(C)C,?,?,3%,-2%,?,6%
CCOc1ccc(N/C(C)=C\C(=O)c2ccc3c(c2)OCCO3)cc1,13µM*,?,-2%,-48%,/,?
C[C@@]12CCC3[C@@](CCC4[C@@]3(C)CCC[C@@]4(C)C(=O)O)(CC1=O)C2 (stereo partly drawn),/,/,/,/,7%[0.501 µM],/
CN(C)c1nc(Cl)nc(N(C#N)CCOc2ccccc2)n1,14µM*,-7%[46 µM],-3%,12%,4%,12%
